{
  "source": "PubChem BioAssay (Tox21)",
  "key": {"[1]": {"experiment": "qHTS assay to identify small molecule agonists of the estrogen related receptor (ERR) signaling pathway (AID 1224820; active = well fitted curve in the direction sought with a large enough effect in the repeat runs; an effect the other way counts as inactive or inconclusive; note: potency is the fitted concentration of half-maximal effect)", "outline": "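After 6 h plating (2,000 cells/well) and 18 h compound treatment at 37 C, ERR cells were lysed with One-Glo and luminescence read after 30 min at room temperature.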"}, "[2]": {"tested_on": "estrogen-related receptor alpha (ERRalpha) with PGC-1alpha coactivator, human", "experiment": "qHTS assay to identify small molecule antagonists of the estrogen related receptor signaling pathway with the pleiotropic PPARgamma coactivator (PGC) (AID 1224821); note: nearly all actives have a fitted effect of over 50% in size; note: potency is the fitted concentration of half-maximal effect", "outline": "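Luminescence from One-Glo luciferase reagent (30 min, room temperature) measured after 18 h compound treatment at 37 °C. Cells carry the PGC/ERR reporter and were seeded 6 h prior to dosing.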"}, "[3]": {"target": "Acetylcholinesterase (Homo sapiens) (UniProt P22303)", "sequence (P22303 whole entry, looked up)": "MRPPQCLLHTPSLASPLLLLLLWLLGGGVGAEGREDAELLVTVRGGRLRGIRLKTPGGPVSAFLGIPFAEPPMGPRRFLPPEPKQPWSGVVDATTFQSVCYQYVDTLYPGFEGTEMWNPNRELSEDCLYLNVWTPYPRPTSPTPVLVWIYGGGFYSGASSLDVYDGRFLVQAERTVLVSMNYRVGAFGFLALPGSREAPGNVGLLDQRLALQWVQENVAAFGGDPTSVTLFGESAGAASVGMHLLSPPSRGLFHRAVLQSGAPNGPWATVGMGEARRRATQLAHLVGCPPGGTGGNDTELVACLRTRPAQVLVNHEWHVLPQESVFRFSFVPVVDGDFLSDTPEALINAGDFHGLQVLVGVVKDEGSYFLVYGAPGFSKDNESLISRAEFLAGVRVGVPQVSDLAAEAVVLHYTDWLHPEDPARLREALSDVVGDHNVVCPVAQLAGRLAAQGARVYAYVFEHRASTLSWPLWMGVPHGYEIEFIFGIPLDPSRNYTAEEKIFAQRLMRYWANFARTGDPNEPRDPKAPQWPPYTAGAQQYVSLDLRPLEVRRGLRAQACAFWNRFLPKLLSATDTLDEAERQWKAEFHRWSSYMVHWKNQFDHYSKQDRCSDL", "experiment": "Acetylcholinesterase (AChE) small molecule antagonists: colormetric cell-based qHTS assay (AID 1347395); note: nearly all actives have a fitted effect of over 30% in size", "outline": "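After overnight attachment at 37 C, SH-SY5Y cells get 30 min compound exposure; detection cocktail (acetylthiocholine, DTNB) then incubates 90 min at 37 C, and absorbance reflects AChE-generated thiocholine.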"}, "[4]": {"target": "Acetylcholinesterase (Homo sapiens) (UniProt P22303)", "experiment": "Acetylcholinesterase (AChE) small molecule antagonists: enzyme-based qHTS assay (AID 1347397); note: nearly all actives have a fitted effect of over 55% in size", "conditions": "Potency: AChE enzyme activity inhibition; outcome: AChE enzyme activity inhibition", "outline": "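In this quantitative HTS, compounds from the Tox21 10K collection were preincubated 30 min at ambient temperature with recombinant human AChE dispensed at 50 mU/mL. Hydrolysis of acetylthiocholine was then followed for 10 min by DTNB colour development.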"}, "[5]": {"target": "Acetylcholinesterase (Homo sapiens) (UniProt P22303)", "experiment": "Acetylcholinesterase (AChE) small molecule antagonists: fluorescence cell-based qHTS assay (AID 1347398); note: nearly all actives have a fitted effect of over 50% in size", "conditions": "Potency: AChE activity; outcome: AChE activity", "outline": "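Cells (SH-SY5Y) attached overnight, were dosed with compound or DMSO vehicle for 30 min at 37 C, and then incubated 40 min at room temperature with acetylthiocholine and Thiolite Green; green fluorescence indexed AChE activity.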"}, "[6]": {"target": "Acetylcholinesterase (Homo sapiens) (UniProt P22303)", "experiment": "Acetylcholinesterase (AChE) small molecule antagonists: enzyme-based qHTS assay with human liver microsomes (AID 1347399); note: nearly all actives have a fitted effect of over 60% in size", "conditions": "Potency: qHTS inhibition; outcome: qHTS inhibition", "outline": "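Recombinant human AChE (50 mU/mL in the enzyme mix) and human liver microsomes (0.25 mg/mL final) were preincubated with compound and NADPH (0.25 mg/mL final) for 30 min at 37 C. Acetylthiocholine/DTNB was then added; thiocholine was read colorimetrically after 10 min at room temperature.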"}, "[7]": {"experiment": "qHTS assay to identify small molecule antagonists of the estrogen related receptor (ERR) signaling pathway (AID 1224819; active = well fitted curve in the direction sought with a large enough effect in the repeat runs; an effect the other way counts as inactive or inconclusive; note: nearly all actives have a fitted effect of over 50% in size; note: potency is the fitted concentration of half-maximal effect)", "outline": "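ERR reporter cells were plated at 2,000 cells/well and left 6 h at 37 C/5% CO2 before pin-tool transfer of compounds in DMSO. After 18 h at 37 C, One-Glo was added and luminescence was read 30 min later at room temperature.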"}, "[8]": {"experiment": "qHTS assay to identify small molecule agonists of the estrogen related receptor signaling pathway with the pleiotropic PPARgamma coactivator (PGC) (AID 1224823; active = well fitted curve in the direction sought with a large enough effect in the repeat runs; an effect the other way counts as inactive or inconclusive; note: potency is the fitted concentration of half-maximal effect)", "outline": "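Luminescence from One-Glo reagent (30 min, room temperature) was read after 18 h compound treatment at 37 C of PGC/ERR cells plated 6 h beforehand; compounds delivered in DMSO by pin tool.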"}, "[9]": {"experiment": "qHTS assay to identify small molecule agonists of H2AX (AID 1224845; active = well fitted activation curve with a large enough effect in the signal ratio in the repeat runs, not every such curve was filed as active; the % refers to the signal ratio; note: potency is the fitted concentration of half-maximal effect)", "outline": "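Wild-type CHO-K1 cells, plated overnight, exposed 3hr at 37C to 15 concentrations (0.76% DMSO final). Lysed, then HTRF anti-pH2AX (S139) cryptate and anti-H2AX-d2 antibodies, 24 hr room temperature; 665/620 nm emission read.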"}, "[10]": {"experiment": "Caspase-3/7 induction in HepG2 cells by small molecules, qHTS assay (AID 1346978; active = well fitted curve in the direction sought with a large enough effect in the repeat runs; an effect the other way counts as inactive or inconclusive; note: nearly all actives have a fitted effect of over 15% in size)", "outline": "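Wild-type HepG2 cells, 2,000/well, settled 5 hr at 37 C and 5% CO2, then compound-treated for 17 hr; caspase-3/7 activity read by luminescent Caspase-Glo 3/7 after 30 min at room temperature.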"}, "[11]": {"experiment": "qHTS assay for small molecule agonists of the p53 signaling pathway (AID 651631); note: nearly all actives have a fitted effect of over 15% in size", "outline": "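Beta-lactamase reporter activity under p53 response elements was quantified in HCT-116 cells by FRET fluorescence, following 16 h incubation with test compounds at 37 °C and 2 h substrate development at room temperature.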"}},
  "note": "Results filed as inconclusive are left out. A call without a number means that no potency is given here. Activity calls are given as the source filed them. Unless noted, calls come from the whole dose curve.",
  "data": [
    {"smiles": "CC1(C(=O)O)C2CCC(O2)C1(C)C(=O)O", "note": "(configuration not stated)", "values": [
      {"measurement": "Potency", "setting": "[1]", "result": "inactive"},
      {"measurement": "Potency", "setting": "[2]", "result": "inactive"}
    ]},
    {"smiles": "N#CCCNCCC#N", "values": [
      {"measurement": "Potency", "setting": "[3]", "result": "inactive"},
      {"measurement": "Potency", "setting": "[4]", "result": "inactive"},
      {"measurement": "Potency", "setting": "[5]", "result": "inactive"},
      {"measurement": "Potency", "setting": "[6]", "result": "inactive"}
    ]},
    {"smiles": "CCCCCCCCCCCCCC(=O)O[C@@H]1[C@@H](C)[C@@]2(O)[C@@H](C=C(CO)C[C@@]3(O)C(=O)C(C)=C[C@@H]23)C2C(C)(C)[C@@]21OC(C)=O", "note": "(some centres not stated)", "values": [
      {"measurement": "Potency", "setting": "[7]", "result": "inactive"},
      {"measurement": "Potency", "setting": "[1]", "result": "0.00872 µM (active)"},
      {"measurement": "Potency", "setting": "[2]", "result": "inactive"},
      {"measurement": "Potency", "setting": "[8]", "result": "0.00671 µM (active)"}
    ]},
    {"smiles": "CCNC(=O)[C@H]1O[C@@H](n2cnc3c(N)ncnc32)[C@H](O)C1O", "note": "(some centres not stated)", "values": [
      {"measurement": "Potency", "setting": "[1]", "result": "inactive"},
      {"measurement": "Potency", "setting": "[2]", "result": "inactive"},
      {"measurement": "Potency", "setting": "[8]", "result": "0.168 µM (active)"}
    ]},
    {"smiles": "N#CC1(O)CCCCC1", "values": [
      {"measurement": "Potency", "setting": "[9]", "result": "inactive"},
      {"measurement": "Potency", "setting": "[3]", "result": "inactive"},
      {"measurement": "Potency", "setting": "[4]", "result": "inactive"},
      {"measurement": "Potency", "setting": "[5]", "result": "inactive"},
      {"measurement": "Potency", "setting": "[6]", "result": "inactive"}
    ]},
    {"smiles": "CC1(C)[C@H](C(=O)OCc2cccc(Oc3ccccc3)c2)[C@@H]1C=C(Cl)Cl", "values": [
      {"measurement": "Potency", "setting": "[3]", "result": "inactive"},
      {"measurement": "Potency", "setting": "[4]", "result": "inactive"},
      {"measurement": "Potency", "setting": "[5]", "result": "inactive"},
      {"measurement": "Potency", "setting": "[6]", "result": "inactive"}
    ]},
    {"smiles": "Cc1c2ccncc2c(C)c2c1[nH]c1ccccc12", "values": [
      {"measurement": "Potency", "setting": "[1]", "result": "inactive"},
      {"measurement": "Potency", "setting": "[8]", "result": "inactive"}
    ]},
    {"smiles": "c1ccc(CCCN2CCN(CCOC(c3ccccc3)c3ccccc3)CC2)cc1", "values": [
      {"measurement": "Potency", "setting": "[1]", "result": "inactive"},
      {"measurement": "Potency", "setting": "[8]", "result": "inactive"}
    ]},
    {"smiles": "CN1CC[C@@]2(C)c3cc(O)ccc3N(C)C12", "note": "(some centres not stated)", "values": [
      {"measurement": "Potency", "setting": "[1]", "result": "inactive"},
      {"measurement": "Potency", "setting": "[8]", "result": "inactive"}
    ]},
    {"smiles": "O=S1(=O)N(CCN2CC=C(c3c[nH]c4cc(F)ccc34)CC2)c2cccc3c2N1CCC3", "values": [
      {"measurement": "Potency", "setting": "[7]", "result": "16.2 µM (active)"},
      {"measurement": "Potency", "setting": "[1]", "result": "inactive"},
      {"measurement": "Potency", "setting": "[2]", "result": "23.7 µM (active)"},
      {"measurement": "Potency", "setting": "[8]", "result": "inactive"}
    ]},
    {"smiles": "ClC(Cl)(Cl)c1ccc(C(Cl)(Cl)Cl)cc1", "values": [
      {"measurement": "Potency", "setting": "[9]", "result": "112 µM (active)"},
      {"measurement": "Potency", "setting": "[3]", "result": "inactive"},
      {"measurement": "Potency", "setting": "[4]", "result": "inactive"},
      {"measurement": "Potency", "setting": "[5]", "result": "inactive"},
      {"measurement": "Potency", "setting": "[6]", "result": "inactive"}
    ]},
    {"smiles": "O=[N+]([O-])c1ccccc1Cl", "values": [
      {"measurement": "Potency", "setting": "[10]", "result": "inactive"}
    ]},
    {"smiles": "O=C1OC(=O)c2c(Br)c(Br)c(Br)c(Br)c21", "values": [
      {"measurement": "Potency", "setting": "[9]", "result": "inactive"},
      {"measurement": "Potency", "setting": "[10]", "result": "inactive"},
      {"measurement": "Potency", "setting": "[3]", "result": "inactive"},
      {"measurement": "Potency", "setting": "[4]", "result": "inactive"},
      {"measurement": "Potency", "setting": "[5]", "result": "inactive"}
    ]},
    {"smiles": "Cc1cc([N+](=O)[O-])ccc1N", "values": [
      {"measurement": "Potency", "setting": "[11]", "result": "inactive"},
      {"measurement": "Potency", "setting": "[9]", "result": "inactive"},
      {"measurement": "Potency", "setting": "[10]", "result": "inactive"},
      {"measurement": "Potency", "setting": "[3]", "result": "inactive"},
      {"measurement": "Potency", "setting": "[4]", "result": "inactive"},
      {"measurement": "Potency", "setting": "[5]", "result": "inactive"},
      {"measurement": "Potency", "setting": "[6]", "result": "inactive"}
    ]},
    {"smiles": "O=[N+]([O-])/C=C/c1ccc2c(c1)OCO2", "values": [
      {"measurement": "Potency", "setting": "[1]", "result": "inactive"},
      {"measurement": "Potency", "setting": "[8]", "result": "inactive"}
    ]}
  ]
}
